Measurements as given in PubChem BioAssay AID504727 (Broad Institute, 2011).
The source made the active and inactive calls.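 How the source made its calls: active means fitted half-maximal concentration AC50 at or below ten times the highest valid tested dose, with signal falling as DNA is displaced (actives reach about 34 µM in these data); inconclusive means flat fit at moderate signal loss, or poor fit quality; inactive means the rest, including signal rising instead of falling.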

Assay: DNA intercalators displacing acridine orange, dose response, artefact control for KSHV LANA DNA-binding inhibitor project, biochemical, fluorescence polarization, cherry-picked samples, set 2 (AID 504727)
Details: AC50: Acridine orange-DNA displacement; series mostly up to 35 µM

| Compound | AC50 |
| --- | --- |
| CCN(CC)CCCC(C)n1c2nc(=O)[nH]c(=O)c-2nc2cc(Cl)ccc21 (configuration not stated) | 316 nM (active) |
| COc1[nH]c(/N=C/c2ccccc2)c(C#N)c1C#N | inactive |
| COc1cccc2c1NC(C(=O)O)C1CC=CC21 (configuration not stated) | inactive |
| Cc1cc2nc3c(=O)[nH]c(=O)[nH]c3nc2c([N+](=O)[O-])c1N | 2410 nM (active) |
| COc1ccccc1C(=O)NCC(=O)OCC(=O)N(CC(C)C)c1c(N)n(Cc2ccccc2)c(=O)[nH]c1=O | inactive |
| Cc1ccc(OCC(=O)NC(=S)Nc2cccc(NC(=O)c3ccc(Cl)cc3Cl)c2)cc1 | inactive |
| Cc1cc(NS(=O)(=O)c2ccc(Nc3nc(-c4sc(N)nc4C)cs3)cc2)no1 | inactive |
| O=C(O)/C=C/C(=O)Nc1ccc(Cc2ccc(NC(=O)/C=C/C(=O)O)cc2)cc1 | inactive |
| COc1ccc(CC(=O)O/N=C(\N)c2ccc(OC)cc2)cc1 | inactive |
| Cc1cc2c(N)cccc2nn1 | inactive |
| Cc1cc(S(=O)(=O)NC2CCN(Cc3ccccc3)CC2)c(C)cc1Cl | inactive |
| CC(=O)c1ccc2c(c1)C1C=CCC1C(C(=O)O)N2 (configuration not stated) | inactive |
| CCCCN(C(=O)C(C)Oc1ccc(Br)cc1)c1c(N)n(CC(C)C)c(=O)[nH]c1=O (configuration not stated) | inactive |
| O=S(=O)(O)c1cc(O)c(N=Nc2ccc(O)cc2O)c2ccccc12 | inactive |
| O=C(O)C1Nc2ccc(Br)cc2C2C=CCC12 (configuration not stated) | inactive |
| COc1cc(NC(=O)c2ccc(CNc3c(N4CCCC4)c(=O)c3=O)cc2)cc(OC)c1OC | inactive |
| CC(C)CCN1C(=O)c2cccc3c(N)ccc(c23)C1=O | 7390 nM (active) |
